# Results: PubChem BioAssay
# A number with no mark means an inactive call. For part of these data: Entries with a potency or affinity are not part of this list. Activity calls are given as the source filed them. Unless noted, how the calls were made is not given here.
# What was measured:
# [1] = antimalarial activity against Dd2 strain (AID 2302;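 active means growth inhibition above 50% at the single 2 µM test dose, taken to imply half-maximal potency below 2 µM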;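 further: 0% = DMSO untreated growth and 100% = chloroquine plus artemisinin killed control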); conditions: P. falciparum Dd2 in RBCs, LDH growth readout, 72 h; at 2 µM; hits give high values
# [2] = HepG2 cytotoxicity, primary screen, cytotoxicity control for P. falciparum antimalarial project, cell-based, ATP luminescence (AID 2303;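 active means inhibition above 50%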;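 further: 0% = DMSO wells and 100% = digitonin-killed cells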); conditions: HepG2 viability, 24-48 h, at 10 µM, hits give high values
# [3] = target: L-lactate dehydrogenase (Plasmodium falciparum (isolate CDC / Honduras)) (UniProt Q27743); test: PfLDH activity inhibition – cell lysate, 3D7 strain, counter-screen for P. falciparum growth inhibition project (AID 2304);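 further: 0% = vehicle and 100% = reference inhibitor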; conditions: P. falciparum 3D7 crude extract, LDH APAD/NBT absorbance; at 2 µM; hits give high values
# [4] = inhibition of 3D7 malaria parasite growth – strain 3D7 (AID 2306);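 further: 0% = DMSO wells and 100% = chloroquine plus artemisinin control wells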; conditions: P. falciparum 3D7 erythrocytic growth, LDH absorbance, 72 h; at 2 µM; hits give high values
# [5] = target: Calcium-dependent protein kinase 1 (Plasmodium falciparum (isolate 3D7)) (UniProt P62344); test: PfCDPK1 kinase inhibitors, biochemical, TCAMS library (AID 1159585; cut-off not given, nearly all actives have IC50 up to about 0.98 µM;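 further: inhibitors leave more ATP so luminescence rises with inhibition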); conditions: recombinant PfCDPK1, Kinase-Glo ATP depletion luminescence
# [6] = target: Plasmodium falciparum protein kinase 6 (PK6, PF3D7_1337100) (UniProt Q8IDW1); test: PfPK6 kinase inhibitors, biochemical, TCAMS library (AID 1159586); conditions: recombinant PfPK6, Kinase-Glo ATP depletion luminescence
# [7] = target: Protein kinase 7 (PK7), Plasmodium falciparum 3D7 (PF3D7_0213400) (UniProt Q7YTF7); test: inhibition of Plasmodium PK7 catalytic activity – biochemical, TCAMS antimalarial set, Kinase-Glo luminescence (AID 1159587); conditions: recombinant PfPK7, Kinase-Glo ATP depletion luminescence
# [8] = target: Calcium-dependent protein kinase 4 (Plasmodium falciparum (isolate 3D7)) (UniProt Q8IBS5); test: PfCDPK4 kinase inhibitors, biochemical, TCAMS library (AID 1159588; cut-off not given, nearly all actives have IC50 up to about 0.91 µM); conditions: recombinant PfCDPK4, Kinase-Glo ATP depletion luminescence
# Chain of Calcium-dependent protein kinase 4 (Plasmodium falciparum (isolate 3D7)) (Q8IBS5 whole entry, looked up): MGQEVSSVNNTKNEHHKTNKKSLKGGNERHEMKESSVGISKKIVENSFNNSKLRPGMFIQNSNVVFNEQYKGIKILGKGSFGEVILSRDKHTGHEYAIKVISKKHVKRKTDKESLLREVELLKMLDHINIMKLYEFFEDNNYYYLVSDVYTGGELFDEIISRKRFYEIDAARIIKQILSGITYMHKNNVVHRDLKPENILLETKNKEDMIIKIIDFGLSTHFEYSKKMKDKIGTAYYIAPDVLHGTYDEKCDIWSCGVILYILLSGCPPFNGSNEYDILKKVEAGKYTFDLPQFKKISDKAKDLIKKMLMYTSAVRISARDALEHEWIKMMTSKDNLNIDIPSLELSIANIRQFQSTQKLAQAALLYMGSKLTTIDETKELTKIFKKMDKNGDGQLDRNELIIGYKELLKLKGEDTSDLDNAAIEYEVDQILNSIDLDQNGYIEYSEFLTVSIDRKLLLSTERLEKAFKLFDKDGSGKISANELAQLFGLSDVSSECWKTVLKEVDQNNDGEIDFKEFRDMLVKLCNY
# Chain of Plasmodium falciparum protein kinase 6 (PK6, PF3D7_1337100) (Q8IDW1 1-305): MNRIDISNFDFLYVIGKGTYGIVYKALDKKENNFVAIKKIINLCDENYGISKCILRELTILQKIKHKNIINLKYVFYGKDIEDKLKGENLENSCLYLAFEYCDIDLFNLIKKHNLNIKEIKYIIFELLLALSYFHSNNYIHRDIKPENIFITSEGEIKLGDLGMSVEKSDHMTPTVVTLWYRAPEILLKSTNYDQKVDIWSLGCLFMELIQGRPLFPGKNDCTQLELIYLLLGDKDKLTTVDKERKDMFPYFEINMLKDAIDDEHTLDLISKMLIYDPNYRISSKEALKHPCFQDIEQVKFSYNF
# Chain of Protein kinase 7 (PK7), Plasmodium falciparum 3D7 (PF3D7_0213400) (Q7YTF7 1-343): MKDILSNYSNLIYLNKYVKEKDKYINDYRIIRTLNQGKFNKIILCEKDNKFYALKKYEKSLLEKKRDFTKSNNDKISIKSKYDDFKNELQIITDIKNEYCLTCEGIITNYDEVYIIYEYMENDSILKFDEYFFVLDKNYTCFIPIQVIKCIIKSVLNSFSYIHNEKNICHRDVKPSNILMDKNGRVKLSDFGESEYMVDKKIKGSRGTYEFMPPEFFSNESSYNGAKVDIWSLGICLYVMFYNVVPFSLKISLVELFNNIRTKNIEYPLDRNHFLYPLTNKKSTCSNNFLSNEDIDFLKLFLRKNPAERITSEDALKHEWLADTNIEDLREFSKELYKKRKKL
# Chain of Calcium-dependent protein kinase 1 (Plasmodium falciparum (isolate 3D7)) (P62344 whole entry, looked up): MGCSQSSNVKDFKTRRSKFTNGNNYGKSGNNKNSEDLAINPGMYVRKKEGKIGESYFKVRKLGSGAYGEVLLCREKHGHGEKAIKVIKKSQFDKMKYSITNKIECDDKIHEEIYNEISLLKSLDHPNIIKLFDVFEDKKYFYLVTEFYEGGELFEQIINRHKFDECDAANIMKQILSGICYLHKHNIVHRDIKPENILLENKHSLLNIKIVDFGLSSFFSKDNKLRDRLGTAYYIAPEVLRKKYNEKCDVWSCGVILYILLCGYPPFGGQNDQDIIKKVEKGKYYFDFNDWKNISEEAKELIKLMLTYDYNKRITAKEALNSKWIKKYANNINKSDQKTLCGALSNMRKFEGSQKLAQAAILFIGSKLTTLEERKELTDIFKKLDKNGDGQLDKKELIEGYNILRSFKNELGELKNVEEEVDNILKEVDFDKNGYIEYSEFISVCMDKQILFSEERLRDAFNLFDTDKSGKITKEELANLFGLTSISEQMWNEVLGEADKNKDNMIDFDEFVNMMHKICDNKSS
# Chain of L-lactate dehydrogenase (Plasmodium falciparum (isolate CDC / Honduras)) (Q27743 whole entry, looked up): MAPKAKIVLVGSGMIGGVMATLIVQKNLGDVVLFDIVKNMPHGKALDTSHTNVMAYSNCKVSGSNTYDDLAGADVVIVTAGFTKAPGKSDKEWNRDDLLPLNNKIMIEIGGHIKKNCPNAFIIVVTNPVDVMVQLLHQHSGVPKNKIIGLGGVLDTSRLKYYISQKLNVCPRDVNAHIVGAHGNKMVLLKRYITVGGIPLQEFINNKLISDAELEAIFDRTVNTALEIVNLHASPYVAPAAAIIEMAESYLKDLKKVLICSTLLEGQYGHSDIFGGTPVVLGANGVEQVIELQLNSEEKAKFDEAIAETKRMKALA
SMILES,growth inhibition [1],inhibition [2] [%],inhibition [3] [%],growth inhibition [4],outcome [5],outcome [6],outcome [7],outcome [8]
COc1ccc2c(NN=Cc3ccc([N+](=O)[O-])cc3)ccnc2c1,98% (active),-1,-1,100% (active),inactive,inactive,inactive,inactive
Cc1ccc(C(=O)Nc2ccc(F)c(F)c2F)cc1S(=O)(=O)N1CCCCC1,69% (active),3,-8,92% (active),inactive,inactive,inactive,inactive
CN1CCN(CC(=O)Nc2cccc(-c3ccc(-c4nc5ccc(F)cc5[nH]4)cc3)c2)CC1,98% (active),20,6,101% (active),inactive,inactive,inactive,inactive
